Our source for the inhibition values is PubChem BioAssay AID1210 (NMMLSC, 2008).

Molecules are shown by their SMILES. Values without a mark were called inactive.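 How the source made its calls: active means blocks over 70% of labeled estradiol binding at 10 µM, or over a set limit at 100 nM; inactive means the rest.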

Chain of Estrogen receptor beta (Homo sapiens) (Q92731 whole entry, looked up): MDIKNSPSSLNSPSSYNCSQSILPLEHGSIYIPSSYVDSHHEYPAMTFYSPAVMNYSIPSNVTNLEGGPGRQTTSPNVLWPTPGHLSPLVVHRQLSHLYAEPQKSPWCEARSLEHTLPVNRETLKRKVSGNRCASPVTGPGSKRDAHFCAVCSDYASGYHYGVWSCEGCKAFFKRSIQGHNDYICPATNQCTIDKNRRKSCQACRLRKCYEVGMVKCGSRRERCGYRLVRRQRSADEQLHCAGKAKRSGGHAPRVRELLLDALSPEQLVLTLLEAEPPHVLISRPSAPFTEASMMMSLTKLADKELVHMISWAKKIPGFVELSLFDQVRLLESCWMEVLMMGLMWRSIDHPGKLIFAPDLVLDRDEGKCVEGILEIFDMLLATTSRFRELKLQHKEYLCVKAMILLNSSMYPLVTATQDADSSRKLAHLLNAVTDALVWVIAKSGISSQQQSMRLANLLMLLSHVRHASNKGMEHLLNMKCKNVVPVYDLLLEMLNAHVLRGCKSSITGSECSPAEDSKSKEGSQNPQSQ

This assay addresses Estrogen receptor beta (Homo sapiens) (UniProt Q92731). Briefly: displacement of fluorescent estrogen from ERbeta – cell-based, Cos7 ERbeta-GFP, flow cytometry, primary screen (AID 1210).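 Further: 0% = DMSO vehicle wells and 100% = complete loss of labeled estradiol signal.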 To be noted: fluorescent estrogen binding, at 10 µM, active compounds read high. A general note: A flow cytometer gives signals particle by particle.
What is called inhibition is the relative decrease from the control value, in per cent. Take `CCCCN(CCCC)S(=O)(=O)c1ccc(NC(=O)Cc2cccs2)cc1`: the inhibition is 50%.

Turning to `Clc1ccc(Sc2cc(N3CCOCC3)nc(-c3ccccc3)n2)cc1`, the inhibition was 36%.

`O=C(OC1CCCCC1)c1ccc2c(c1)C1C=CCC1C(C(=O)O)N2` (configuration not stated): the inhibition is 7%.

Regarding `Nc1ccc2nn(-c3cccc4ccccc34)nc2c1`, the inhibition was 28%.

Regarding `CN(C)NC(=S)Nc1ccc2nc(-c3ccccn3)c(-c3ccccn3)nc2c1`, the inhibition was 25%.

Take `CC12CCCCC1(O)[N+](=O)C1=C(CCCC1)N2[O-]` (configuration not stated): the inhibition was 0%.

`COc1cc(/C=N/N2CCN(C3c4ccccc4-c4ccccc43)CC2)cc(OC)c1O`: the inhibition is 12%.

Regarding `CN(C)c1ccc(N=Cc2ccco2)cc1`, the inhibition is 47%.

In the case of `COc1cccc2sc(Nc3nnc(-c4ccc(F)cc4)o3)nc12`, the inhibition was 33%.

In the case of `Nc1ccc2nc(-c3ccc(Cl)cc3)[nH]c2c1`, the inhibition is 42%.

With `COc1ccc(-c2nc(C(N)=O)c3[nH]c(=O)n(-c4cccc(Cl)c4)c3n2)cc1OC`, the inhibition is 13%.

In the case of `COc1ccccc1N1CCN(C(=O)c2ccc3nc(-c4ccco4)c(-c4ccco4)nc3c2)CC1`, the inhibition is 60%.

Take `CC(C)C1Nc2ccc(S(N)(=O)=O)cc2C2C=CCC21` (configuration not stated): the inhibition is 57%.

In the case of `CCOc1cc2c(c([N+](=O)[O-])c1)NC(c1ccc(Br)cc1)C1CC=CC21` (configuration not stated), the inhibition was 7%.

For the compound `Cc1csc(C(C#N)C(=O)c2ccncc2)n1` (configuration not stated), the inhibition was 13%.

`CCc1oc2c(C)c(O)ccc2c(=O)c1-c1ccc2ccccc2n1`: the inhibition was 39%.

With `CCC1=NN2C(=N)/C(=C\c3ccc(SCc4ccco4)o3)C(=O)N=C2S1`, the inhibition is 35%.
